Screening data as filed in PubChem.
The list is not random: actives were taken first. Their share in the collection is about 21%.
MRP reversal = reversal of MRP1-mediated doxorubicin resistance, primary screen, H69AR cells, doxorubicin co-treatment | H69AR cells + 2 uM doxorubicin, CellTiter-Glo, 72 h | differential viability (reversal), % at 10 µM | 0.04% of 85,000 active;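 active = viability drop by adding the cancer drug above about 55%, with treated viability meeting a 40% cutoff, limit read from the data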;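 note: larger differential means the compound sensitizes cells more to doxorubicin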
CYP2C9 activ = human CYP2C9 activators, primary screen, biochemical, luminescence | Cytochrome P450 2C9 (Homo sapiens), P11712 | recombinant CYP2C9, luciferin-H conversion; active compounds read high; factor 1 = untreated enzyme, 0 = blocked | activation factor at 5 µM | 1.4% of 96,000 active | AID 1024, 2008;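 active = activation factor of 2 or more for CYP2C9 at a 5 µM dose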
CYP2C19 inh = blockers of cytochrome P450 2C19 activity – biochemical, luminescence, ADME assay, primary screen. inhibition, % at 5 µM. 21% of 96,000 active. CYP2C19 Supersomes, luciferin-H EGE luminescence, 30 min. P33261;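 active = CYP2C19 inhibition above a set limit at 5 µM in the primary screen, cut at about 50% in these data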
Target sequence (P33261 whole entry, looked up): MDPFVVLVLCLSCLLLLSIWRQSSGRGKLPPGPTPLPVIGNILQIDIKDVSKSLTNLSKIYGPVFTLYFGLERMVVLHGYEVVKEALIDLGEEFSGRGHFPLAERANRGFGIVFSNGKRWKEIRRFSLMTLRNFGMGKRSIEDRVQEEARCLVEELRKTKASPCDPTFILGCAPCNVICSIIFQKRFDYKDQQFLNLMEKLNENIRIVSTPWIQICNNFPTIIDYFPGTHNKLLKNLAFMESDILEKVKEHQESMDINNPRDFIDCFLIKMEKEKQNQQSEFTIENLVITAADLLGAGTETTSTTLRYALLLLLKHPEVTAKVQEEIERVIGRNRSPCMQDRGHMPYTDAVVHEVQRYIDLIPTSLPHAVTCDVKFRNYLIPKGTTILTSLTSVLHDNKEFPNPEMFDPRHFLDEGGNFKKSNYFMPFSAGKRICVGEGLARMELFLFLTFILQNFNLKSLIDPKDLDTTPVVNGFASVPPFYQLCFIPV
CYP2C19 activ = human CYP2C19 activators, primary screen, biochemical, luminescence. Cytochrome P450 2C19 (Homo sapiens), P33261. recombinant CYP2C19, luciferin-H EGE luminescence; active compounds read high; 0 = fully inhibited enzyme, 1 = untreated enzyme. activation factor at 5 µM. 96,000 tested, under 10 active. AID 1025, 2008;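 active = activation factor of at least 2 at 5 µM in the primary screen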
CYP2C9 inhib = blockers of cytochrome P450 2C9 activity – biochemical, luminescence, ADME assay, primary screen; CYP2C9 Supersomes, luciferin-H conversion; inhibition, % at 5 µM; 20% of 96,000 active; AID 777, 2007;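 active = blocking of liver enzyme CYP2C9 beyond about 50% at 5 µM, limit read from the data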
MRP1 act = H69AR viability gain despite doxorubicin, primary screen, MRP-1 activator project, H69AR cells, CellTiter-Glo; viability increase, % at 10 µM; 0.61% of 140,000 active; viability rescue;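 active = viability gain under doxorubicin at or above a set limit, the compound median plus 3 SD, cut at about 4.7% in these data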;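 note: MRP-1 overexpressing cells given doxorubicin 25 µM after compound pretreatment; 18-22 h compound pretreatment then 72 h with doxorubicin before readout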
Large screens that a line does not name were inactive.

Cc1cc2c(c(C)nn2-c2ccccc2)c(=O)o1	CYP2C19 inh 56.1
O=C(CSc1ncn(-c2ccccc2)n1)Nc1nccs1	CYP2C19 inh 56
Cc1nc(SCc2c(F)cccc2Cl)c2c(=O)n(C)c(=O)n(C)c2n1	none
Cc1c(N=Cc2nc3ccccc3[nH]2)c(=O)n(-c2ccccc2)n1C	none
COc1cc(OC)cc(C(C)=O)c1	none
O=C(c1cccn2c(=O)c3cc4ccccc4cc3nc12)N1CCN(c2ccccc2)CC1	none
N#CC1=C(SCc2ccccc2Cl)NC(=O)C(C(N)=O)C1 (configuration not stated)	none
CCOc1ccccc1NC(=O)C1CCCN(S(=O)(=O)c2cccc3nsnc23)C1 (configuration not stated)	CYP2C19 inh 52, CYP2C9 inhib 53 (no result: MRP reversal)
CCOc1cc(CNCCSc2nnnn2C)cc(Br)c1OCc1ccc(F)cc1	none (no result: MRP reversal, CYP2C9 activ, CYP2C19 inh, CYP2C19 activ, CYP2C9 inhib)
Cc1cc(S(=O)(=O)N2CCCC2)ccc1OCC(=O)NCc1ccco1	CYP2C9 inhib 50
O=C(CSc1nccn1-c1ncc(C(F)(F)F)cc1Cl)c1ccc(Br)cc1	CYP2C19 inh 93, CYP2C9 inhib 62 (no result: MRP reversal)
COC(=O)C1=C2SC(C)C(=O)N2C(N)=C(C#N)C1c1ccc(OC)c(OC)c1 (configuration not stated)	CYP2C9 inhib 56
CCCC(=O)Nc1sc(C)c(-c2ccc(OC)cc2)c1C#N	none (no result: MRP reversal, CYP2C9 activ, CYP2C19 inh, CYP2C19 activ, CYP2C9 inhib)
COC(=O)CN(c1cccc(F)c1)S(C)(=O)=O	none (no result: MRP reversal)
O=C(NCCc1cccs1)C1CC(c2c(Cl)cccc2Cl)=NO1 (configuration not stated)	CYP2C9 activ 2.2, CYP2C19 inh 60 (no result: MRP reversal)
CN(C)C(=S)Nc1ccc2ccccc2c1	none (no result: MRP reversal, CYP2C9 activ, CYP2C19 inh, CYP2C19 activ, CYP2C9 inhib)
O=C(NCc1ccccc1)C1CCCN(S(=O)(=O)c2cccnc2)C1 (configuration not stated)	none
N#C/C(=C(/O)COC(=O)c1ccc2c(c1)OCCO2)c1nc2ccccc2[nH]1	CYP2C19 inh 59.6, CYP2C9 inhib 76.1
Cc1cc2nc3c(=O)n(C4CCCCC4)c(=O)[nH]c3nc2cc1N	none (no result: MRP reversal, CYP2C9 activ, CYP2C19 inh, CYP2C19 activ, CYP2C9 inhib)
CCOC(=O)C1CCCN(CC(=O)NC2CC2)C1 (configuration not stated)	none
O=C(COC(=O)/C=C/c1ccc([N+](=O)[O-])cc1)NC(c1ccccc1)c1ccccc1	none (no result: MRP reversal, CYP2C9 activ, CYP2C19 inh, CYP2C19 activ, CYP2C9 inhib)
CCOC(=O)N1CCC(NC(=O)c2cccc3c2C(=O)N(Cc2cccnc2)C3)CC1	CYP2C9 inhib 56.5
Cc1cccc(-n2c(C)nc3cc(C(=O)NCc4ccc5c(c4)OCO5)ccc32)c1	none (no result: MRP reversal, CYP2C9 activ, CYP2C19 inh, CYP2C19 activ, CYP2C9 inhib)
COC(=O)c1ccc(CSc2nc(-c3ccccc3)cs2)o1	CYP2C9 inhib 56.3
COc1ccc(CCNC(=O)C2CCCN(S(=O)(=O)c3cnc[nH]3)C2)cc1OC (configuration not stated)	CYP2C19 inh 73, CYP2C9 inhib 71
COc1cc(CNC2CCCC2)cc(OC)c1	CYP2C19 inh 71
CCCn1c(=N)n(CCOCCOCCn2c(=N)n(CCC)c3ccccc32)c2ccccc21	none (no result: CYP2C9 activ, CYP2C19 inh, CYP2C19 activ, CYP2C9 inhib, MRP1 act)
O=C(O)c1c(Cl)c(Cl)c(Cl)c(Cl)c1C(=O)N1CCCC1	none
CCOc1ccc(NC(=O)c2nn(C)cc2Br)cc1	CYP2C9 activ 2.1
CCN(CC)S(=O)(=O)c1ccc(O)c(NS(=O)(=O)c2ccccc2F)c1	none (no result: MRP reversal, CYP2C9 activ, CYP2C19 inh, CYP2C19 activ, CYP2C9 inhib)
Cc1cc2nc(-c3cccc(NC(=O)c4ccc(Br)o4)c3)oc2cc1C	none
O=c1c(-c2nc3ccccc3s2)cccn1Cc1ccc(Cl)c(Cl)c1	CYP2C9 inhib 74 (no result: MRP reversal)
CC(=O)NC1C(=O)N(CCc2ccccc2)c2ccc(Br)cc21 (configuration not stated)	CYP2C19 inh 80
Cc1ccccc1N1CCN(Cc2cccc(C(=O)O)c2)CC1	none
CCn1c(=O)c(=O)[nH]c2cc(C(=O)N3CCN(c4ccccc4F)CC3)ccc21	none
Cc1nnc(NC(=O)CSc2nc(C(C)C)nc3ccccc23)s1	CYP2C9 inhib 66 (no result: MRP reversal)
Cn1c(NC(=O)c2ccc(Br)o2)cc(=O)n(C)c1=O	none (no result: MRP reversal)
CCc1cccc(CC)c1NC(=O)CN1CCN(c2ccccc2)CC1	CYP2C19 inh 66, CYP2C9 inhib 83
Cc1cccc(S(=O)(=O)c2c(N)n(/N=C/c3cccnc3)c3nc4ccccc4nc23)c1	none
CCCCC1NC(=S)N(C2CCCCC2)C1=O (configuration not stated)	none (no result: MRP reversal, CYP2C9 activ, CYP2C19 inh, CYP2C19 activ, CYP2C9 inhib)
COc1ccc(CCNc2oc(COc3ccc(Br)cc3)nc2C#N)cc1OC	CYP2C9 inhib 51
Cc1cc(NC(=O)CSc2nc3ccccc3c(=O)n2Cc2ccc(F)cc2)no1	none
COc1ccc2c(c1)nc(SCC(=O)c1ccc(Br)s1)n2C	CYP2C19 inh 72, CYP2C9 inhib 51 (no result: MRP reversal)
COc1ccccc1NC(=O)C(C)NS(=O)(=O)c1ccc(F)cc1 (configuration not stated)	CYP2C9 activ 3, CYP2C19 inh 53
CC(C)c1cc(C(C)C)c(S(=O)(=O)NNC(=O)c2ccncc2)c(C(C)C)c1	none (no result: MRP reversal, CYP2C9 activ, CYP2C19 inh, CYP2C19 activ, CYP2C9 inhib)
CC(=O)N(Cc1c(C#N)c2ccccc2n1C)c1ccccc1	none (no result: CYP2C9 activ, CYP2C19 inh, CYP2C19 activ, CYP2C9 inhib)
COc1ccccc1OCc1nc(C#N)c(N2CCC(C(N)=O)CC2)o1	none
CCOC(=O)c1sc(=S)n(-c2ccccc2)c1SC	CYP2C19 inh 58.3 (no result: MRP reversal)
CCCCNC(=O)CC1N=C2c3ccccc3N=C(SCC(=O)Nc3ccc(OC)cc3)N2C1=O (configuration not stated)	CYP2C9 inhib 60
O=C(Nc1cccnc1)C1CC(c2ccc(Cl)c(Cl)c2)=NO1 (configuration not stated)	CYP2C19 inh 94, CYP2C9 inhib 56, MRP1 act 6.0
C#CCCCCCCC#CCN(C)C	none (no result: MRP reversal, CYP2C9 activ, CYP2C19 inh, CYP2C19 activ, CYP2C9 inhib)
O=C(CCN1CCN(c2ccccc2F)CC1)Nc1ccccc1F	CYP2C19 inh 54, CYP2C9 inhib 66
CCCCCn1c(=O)[nH]c2cc(C(=O)NCCN(CC)CC)ccc2c1=O	none (no result: MRP reversal)
Cn1c(N)c(C(=O)COC(=O)[C@H](Cc2ccccc2)N2C(=O)c3ccccc3C2=O)c(=O)n(C)c1=O	none (no result: MRP reversal, CYP2C9 activ, CYP2C19 inh, CYP2C19 activ, CYP2C9 inhib)
